Compound in this experiment: CN[C@@H]1C[C@H]2O[C@@](C)([C@@H]1OC)n1c3ccccc3c3c4c(c5c6ccccc6n2c5c31)C(=O)NC4 [staurosporine]
Nature of the experiment: log2 fold change of tryptic peptide abundance, ligand vs vehicle (limited proteolysis) (log2 ratio); higher = more trypsin-susceptible (destabilized). The settings on record: ligand concentration: 20 uM; sample: mouse liver crude lysate; replicate design: treated separately.
Sequence of UniProt P47802 (P47802 whole entry): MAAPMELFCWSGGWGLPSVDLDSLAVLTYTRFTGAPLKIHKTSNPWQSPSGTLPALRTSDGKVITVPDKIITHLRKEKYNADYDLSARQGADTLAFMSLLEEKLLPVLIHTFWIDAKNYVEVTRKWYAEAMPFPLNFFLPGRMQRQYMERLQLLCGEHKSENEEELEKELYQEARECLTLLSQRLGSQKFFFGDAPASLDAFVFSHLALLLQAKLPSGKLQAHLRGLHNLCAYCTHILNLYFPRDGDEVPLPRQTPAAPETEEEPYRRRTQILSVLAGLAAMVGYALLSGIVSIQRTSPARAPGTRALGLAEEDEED
Sequence of UniProt Q9JHU4 (Q9JHU4 whole entry): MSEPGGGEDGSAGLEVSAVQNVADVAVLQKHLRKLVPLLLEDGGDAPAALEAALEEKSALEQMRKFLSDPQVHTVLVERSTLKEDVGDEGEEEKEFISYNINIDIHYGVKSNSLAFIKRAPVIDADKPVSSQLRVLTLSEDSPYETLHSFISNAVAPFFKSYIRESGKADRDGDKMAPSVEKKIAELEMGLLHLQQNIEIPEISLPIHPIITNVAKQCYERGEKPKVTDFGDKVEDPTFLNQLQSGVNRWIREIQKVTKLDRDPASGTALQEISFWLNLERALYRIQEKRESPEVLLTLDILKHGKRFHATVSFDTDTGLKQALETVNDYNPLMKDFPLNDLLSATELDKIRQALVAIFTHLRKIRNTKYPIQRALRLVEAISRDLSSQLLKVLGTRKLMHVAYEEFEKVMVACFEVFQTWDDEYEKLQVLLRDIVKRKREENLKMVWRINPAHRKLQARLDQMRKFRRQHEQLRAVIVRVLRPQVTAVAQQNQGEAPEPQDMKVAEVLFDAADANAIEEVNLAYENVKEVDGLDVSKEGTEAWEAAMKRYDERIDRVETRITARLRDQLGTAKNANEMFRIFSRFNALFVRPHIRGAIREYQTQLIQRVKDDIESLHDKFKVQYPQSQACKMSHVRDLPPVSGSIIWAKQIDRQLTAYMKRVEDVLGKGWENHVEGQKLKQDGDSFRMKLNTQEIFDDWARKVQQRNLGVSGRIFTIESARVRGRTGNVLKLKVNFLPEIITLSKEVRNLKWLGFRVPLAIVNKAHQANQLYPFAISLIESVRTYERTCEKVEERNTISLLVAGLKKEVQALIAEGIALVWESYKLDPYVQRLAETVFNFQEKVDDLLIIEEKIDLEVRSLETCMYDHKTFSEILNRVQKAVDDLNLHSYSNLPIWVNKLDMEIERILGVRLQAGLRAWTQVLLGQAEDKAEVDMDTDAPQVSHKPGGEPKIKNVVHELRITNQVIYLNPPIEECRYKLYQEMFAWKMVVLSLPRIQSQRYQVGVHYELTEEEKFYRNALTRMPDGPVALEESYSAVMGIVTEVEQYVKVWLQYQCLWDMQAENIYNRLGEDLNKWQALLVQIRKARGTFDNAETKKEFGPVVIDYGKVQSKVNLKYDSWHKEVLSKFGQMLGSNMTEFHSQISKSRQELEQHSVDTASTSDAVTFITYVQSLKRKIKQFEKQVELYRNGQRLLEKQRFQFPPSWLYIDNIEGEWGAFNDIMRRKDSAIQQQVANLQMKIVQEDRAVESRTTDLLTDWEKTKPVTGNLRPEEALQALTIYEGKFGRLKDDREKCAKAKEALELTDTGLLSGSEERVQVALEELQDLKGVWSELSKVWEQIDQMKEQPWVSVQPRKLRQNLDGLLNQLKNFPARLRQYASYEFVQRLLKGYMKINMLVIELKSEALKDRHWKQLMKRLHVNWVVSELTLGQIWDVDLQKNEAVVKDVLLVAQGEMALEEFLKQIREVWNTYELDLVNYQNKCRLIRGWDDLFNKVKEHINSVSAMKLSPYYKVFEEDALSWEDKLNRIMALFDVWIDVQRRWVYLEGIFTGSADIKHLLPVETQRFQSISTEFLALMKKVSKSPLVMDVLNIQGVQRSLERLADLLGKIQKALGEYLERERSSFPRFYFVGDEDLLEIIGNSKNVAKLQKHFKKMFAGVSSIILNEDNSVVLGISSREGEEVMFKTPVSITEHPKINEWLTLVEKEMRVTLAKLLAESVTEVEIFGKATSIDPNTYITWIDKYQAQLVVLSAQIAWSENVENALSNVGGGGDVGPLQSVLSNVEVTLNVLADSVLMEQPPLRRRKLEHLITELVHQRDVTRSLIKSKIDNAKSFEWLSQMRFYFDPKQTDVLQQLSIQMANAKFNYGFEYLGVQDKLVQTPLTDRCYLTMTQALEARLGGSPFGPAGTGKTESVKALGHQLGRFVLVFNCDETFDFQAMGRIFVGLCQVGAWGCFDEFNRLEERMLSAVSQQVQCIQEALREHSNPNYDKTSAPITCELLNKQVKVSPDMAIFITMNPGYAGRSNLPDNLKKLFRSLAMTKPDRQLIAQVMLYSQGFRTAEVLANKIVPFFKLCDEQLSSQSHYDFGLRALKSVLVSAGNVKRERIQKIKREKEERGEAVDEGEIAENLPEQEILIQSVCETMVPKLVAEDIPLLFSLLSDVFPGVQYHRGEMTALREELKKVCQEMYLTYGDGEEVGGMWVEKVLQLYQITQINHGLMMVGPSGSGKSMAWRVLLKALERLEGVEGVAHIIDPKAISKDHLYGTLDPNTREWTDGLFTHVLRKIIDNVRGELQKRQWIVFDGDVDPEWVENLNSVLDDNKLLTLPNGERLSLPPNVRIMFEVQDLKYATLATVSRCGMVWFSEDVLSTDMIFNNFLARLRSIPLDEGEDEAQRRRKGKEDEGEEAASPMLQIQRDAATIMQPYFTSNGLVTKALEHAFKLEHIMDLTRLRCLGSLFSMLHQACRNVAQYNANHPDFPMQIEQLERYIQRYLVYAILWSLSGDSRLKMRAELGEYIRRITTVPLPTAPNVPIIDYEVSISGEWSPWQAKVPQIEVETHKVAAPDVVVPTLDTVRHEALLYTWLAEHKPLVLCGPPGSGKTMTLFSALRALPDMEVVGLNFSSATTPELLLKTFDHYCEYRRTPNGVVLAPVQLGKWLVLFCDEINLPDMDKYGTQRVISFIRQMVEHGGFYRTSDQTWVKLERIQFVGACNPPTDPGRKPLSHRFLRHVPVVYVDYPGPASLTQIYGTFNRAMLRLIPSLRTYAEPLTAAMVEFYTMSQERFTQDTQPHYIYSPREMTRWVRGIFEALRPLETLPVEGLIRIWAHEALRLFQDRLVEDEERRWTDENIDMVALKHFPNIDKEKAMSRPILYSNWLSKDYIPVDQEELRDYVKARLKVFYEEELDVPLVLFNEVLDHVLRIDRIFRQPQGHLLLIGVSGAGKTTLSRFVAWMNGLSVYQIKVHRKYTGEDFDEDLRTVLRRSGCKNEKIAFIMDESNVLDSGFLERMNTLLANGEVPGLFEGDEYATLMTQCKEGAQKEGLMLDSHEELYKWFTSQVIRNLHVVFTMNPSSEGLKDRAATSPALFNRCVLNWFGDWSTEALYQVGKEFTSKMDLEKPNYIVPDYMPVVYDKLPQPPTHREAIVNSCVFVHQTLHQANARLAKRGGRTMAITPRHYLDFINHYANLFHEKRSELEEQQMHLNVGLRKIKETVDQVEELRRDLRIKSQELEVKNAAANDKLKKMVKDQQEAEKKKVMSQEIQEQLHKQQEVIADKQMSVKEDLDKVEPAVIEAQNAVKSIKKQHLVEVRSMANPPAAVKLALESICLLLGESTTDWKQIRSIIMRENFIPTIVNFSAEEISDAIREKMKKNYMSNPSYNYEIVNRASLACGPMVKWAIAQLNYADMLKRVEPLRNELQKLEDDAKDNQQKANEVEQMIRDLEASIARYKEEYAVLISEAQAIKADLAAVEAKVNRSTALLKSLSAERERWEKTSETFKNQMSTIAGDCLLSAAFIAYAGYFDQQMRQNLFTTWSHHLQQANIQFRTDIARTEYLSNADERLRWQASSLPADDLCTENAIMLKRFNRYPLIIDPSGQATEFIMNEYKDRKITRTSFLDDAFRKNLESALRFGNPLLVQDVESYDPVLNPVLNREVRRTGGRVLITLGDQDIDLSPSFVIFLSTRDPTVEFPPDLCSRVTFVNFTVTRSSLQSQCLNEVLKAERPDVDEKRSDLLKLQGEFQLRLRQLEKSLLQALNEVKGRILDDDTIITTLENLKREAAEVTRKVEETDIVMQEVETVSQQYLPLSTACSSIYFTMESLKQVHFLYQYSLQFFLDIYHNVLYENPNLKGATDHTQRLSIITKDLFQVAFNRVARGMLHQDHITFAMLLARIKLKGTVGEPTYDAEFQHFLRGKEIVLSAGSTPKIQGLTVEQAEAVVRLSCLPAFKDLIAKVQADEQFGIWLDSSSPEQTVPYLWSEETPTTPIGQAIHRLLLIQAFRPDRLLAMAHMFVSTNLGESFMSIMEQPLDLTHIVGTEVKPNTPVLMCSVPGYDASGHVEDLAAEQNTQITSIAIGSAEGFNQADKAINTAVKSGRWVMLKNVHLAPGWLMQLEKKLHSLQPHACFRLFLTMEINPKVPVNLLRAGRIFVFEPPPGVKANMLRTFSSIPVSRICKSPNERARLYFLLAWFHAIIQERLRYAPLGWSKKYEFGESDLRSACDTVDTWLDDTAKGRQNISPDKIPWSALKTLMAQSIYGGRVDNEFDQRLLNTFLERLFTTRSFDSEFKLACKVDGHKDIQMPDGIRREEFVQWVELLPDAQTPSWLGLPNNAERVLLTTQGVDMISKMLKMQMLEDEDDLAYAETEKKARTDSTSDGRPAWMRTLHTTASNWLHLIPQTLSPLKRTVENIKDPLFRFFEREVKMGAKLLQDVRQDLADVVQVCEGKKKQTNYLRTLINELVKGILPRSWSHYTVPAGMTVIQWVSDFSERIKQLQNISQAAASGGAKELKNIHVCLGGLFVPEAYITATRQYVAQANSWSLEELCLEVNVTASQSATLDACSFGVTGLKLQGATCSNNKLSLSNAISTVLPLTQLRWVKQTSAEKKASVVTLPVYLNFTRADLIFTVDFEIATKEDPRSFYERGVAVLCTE
Sequence of UniProt Q9JIZ0 (Q9JIZ0 whole entry): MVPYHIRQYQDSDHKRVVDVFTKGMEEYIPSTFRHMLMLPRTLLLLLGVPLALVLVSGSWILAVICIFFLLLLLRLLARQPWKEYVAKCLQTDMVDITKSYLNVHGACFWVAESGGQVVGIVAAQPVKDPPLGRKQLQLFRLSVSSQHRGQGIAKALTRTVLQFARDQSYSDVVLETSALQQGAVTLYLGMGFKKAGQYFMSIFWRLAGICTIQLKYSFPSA
In the case of “UniProt Q9D826 (peptide sequence: INVCYWR, peptide start residue: 224)”, the log2 fold change is 0.236.
As for “UniProt Q03147 (peptide sequence: DKNTNQIVAIKK, peptide start residue: 31)”, the figure is -2.43; as for “UniProt Q9ERE3 (peptide sequence: PTDFDFLK, peptide start residue: 32)”, -2.47; as for “UniProt Q9D6M3 (peptide sequence: LAANDFFR, peptide start residue: 84)”, 0.616.
Then “UniProt Q91WL5 (peptide sequence: GLLMLDGQTWFQHR, peptide start residue: 128)”, with 0.409; and “UniProt Q8VDM4 (peptide sequence: SETELKDTYAR, peptide start residue: 546)”, with -1.29.
Then “UniProt Q9CZW6 (peptide sequence: GASWLGKR, peptide start residue: 64)”, with -0.952.
In the case of “UniProt Q9JIZ0 (peptide sequence: LAGICTIQLK, peptide start residue: 207)”, the log2 fold change was 0.276.
In the case of “UniProt P55096 (peptide sequence: EKQTIHSVFRK, peptide start residue: 288)”, the log2 fold change worked out at 0.493.
As for “UniProt Q9QXX4 (peptide sequence: AGQTTYNGVTDCFRK, peptide start residue: 555)”, the figure is 0.466.
Turning to “UniProt Q9D2C7 (peptide sequence: MNIFDRK, peptide start residue: 1)”, the log2 fold change was determined as 0.348.
As for “UniProt P63158 (peptide sequence: HPDASVNFSEFSKKCSER, peptide start residue: 31)”, the figure is -0.395; as for “UniProt O70293 (peptide sequence: EFCATRPELTR, peptide start residue: 69)”, -1.23.
Then “UniProt P47809 (peptide sequence: ISPEQHWDFTAEDLK, peptide start residue: 87)”, with -0.533; and “UniProt Q61161 (peptide sequence: GLHHLHSQGK, peptide start residue: 123)”, with -1.65; and “UniProt O88351 (peptide sequence: DLKPENIVLQQGEKR, peptide start residue: 145)”, with -0.744.
For the target “UniProt P47802 (peptide sequence: EKYNADYDLSAR, peptide start residue: 77)”, the log2 fold change is -0.346.
Turning to “UniProt Q9JHU4 (peptide sequence: SNLPDNLK, peptide start residue: 2024)”, the log2 fold change stood at 0.261.
Take “UniProt P18653 (peptide sequence: ADPSQFELLK, peptide start residue: 57)”: the log2 fold change was -1.44.
Then “UniProt Q61578 (peptide sequence: NVINTFTQTAR, peptide start residue: 94)”, with 0.834; and “UniProt Q68FL6 (peptide sequence: GIGVFGDMAK, peptide start residue: 601)”, with 0.564; and “UniProt Q91Y86 (peptide sequence: MLVIDASKR, peptide start residue: 301)”, with -1.79.
“UniProt Q8JZR0 (peptide sequence: GYLKDPEK, peptide start residue: 503)”: the log2 fold change amounted to 0.616.
As for “UniProt P58044 (peptide sequence: WWDNLNHLSPFVDHEK, peptide start residue: 208)”, the figure is 1.05.
As for “UniProt Q00623 (peptide sequence: TQLAPHSEQMR, peptide start residue: 184)”, the figure is 0.455; as for “UniProt P09103 (peptide sequence: EADDIVNWLKK, peptide start residue: 123)”, 0.314.
Then “UniProt P70349 (peptide sequence: IIFEDDR, peptide start residue: 31)”, with -0.309; and “UniProt Q66GT5 (peptide sequence: IDHTVLLGALPLK, peptide start residue: 41)”, with 0.379.
Turning to “UniProt P06728 (peptide sequence: LQLTPYIQR, peptide start residue: 155)”, the log2 fold change worked out at 0.346.
Then “UniProt Q9CQU3 (peptide sequence: YIPFTHGK, peptide start residue: 174)”, with 0.278.
Then “UniProt P31532 (peptide sequence: KYFQGLLNR, peptide start residue: 81)”, with 0.505; and “UniProt Q8CC86 (peptide sequence: VCLYLGLEEQEPHPGER, peptide start residue: 253)”, with -0.575; and “UniProt P97864 (peptide sequence: LFFIQACR, peptide start residue: 180)”, with -0.485.
Then “UniProt Q8VDP6 (peptide sequence: MIDLSGNPVLR, peptide start residue: 122)”, with 0.341; and “UniProt Q61037 (peptide sequence: DFVPYITK, peptide start residue: 907)”, with -0.612.
With “UniProt O55137 (peptide sequence: GLAPEQPVTLR, peptide start residue: 25)”, the log2 fold change was -0.292.
As for “UniProt O35857 (peptide sequence: NSKGEVYDGDPDKVQR, peptide start residue: 403)”, the log2 fold change was -0.52.
On to “UniProt Q8CIM7 (peptide sequence: GNPESSFNDKNLR, peptide start residue: 287)”, for which the log2 fold change was -0.562.

For the origin of these results see the supplement of paper PMC12819154, “High-throughput peptide-centric local stability assay extends protein–ligand identification to membrane proteins, tissues and bacteria” (Nature Structural & Molecular Biology, 2025).
